Measured potencies and affinities stand elsewhere. Activity calls are given as the source filed them.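 The calls were made as follows: active = a dose-response curve fit returns a half-maximal inhibitory concentration, extrapolated values included; inactive = the fit returns no such concentration.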

These results are taken from PubChem BioAssay AID1233 (SRMLSC, 2008).

This assay addresses HMG-CoA reductase [Enterococcus faecalis] (UniProt Q9FD70). Put plainly: class II HMG-CoA reductase inhibition potency – biochemical, Enterococcus faecalis, confirmation (AID 1233). The conditions noted are these: purified E. faecalis HMGR, NADPH absorbance 340 nm kinetics; series mostly up to 100 µM.
As to `Cc1cc(C)nc(N/N=C2/CCCC/C2=C\c2ccccc2)n1`, the compound was called inactive.

Turning to `CN(C)S(=O)(=O)c1cccc(C(=O)Nc2ccc(S(=O)(=O)N3CCCC3)cc2)c1`, the compound was called inactive.

For `COC(=O)c1sccc1-c1ccc(C(=O)Nc2cccnc2)o1`, the outcome was inactive.

For `O=[N+]([O-])/C(=C\Nc1ccccc1Cl)S(=O)(=O)c1ccccc1`, the result was inactive.

`COc1ccccc1/C=C/C(=O)OCC(=O)Nc1c(F)cccc1F`: the outcome was inactive.

`Fc1ccccc1Cn1cnc(NC(=S)NCCc2ccccc2)n1`: the compound was classed as inactive.

In the case of `COc1ccc(OC)c(NC(=O)NNC(=O)CCCOc2ccc(Cl)cc2C)c1`, the result was inactive.

As for `Cc1cnc(NC(=O)CSc2nnc(-c3ccc(Cl)cc3Cl)n2N)s1`, the outcome was inactive.

With `O=C1CC(c2ccccc2)CC2=C1CN(C1CCCCC1)CN2` (configuration not stated), the call was inactive.

On to `COc1cc(NC(=O)c2cc3nc(-c4ccccc4)cc(-c4ccccc4)n3n2)cc(OC)c1OC`, for which the compound was classed as inactive.

For `Cc1cccc(NC(=O)CSc2ccc(-c3ccc4c(c3)OCO4)nn2)c1C`, the result was inactive.

In the case of `CN(C(=O)c1cc2ccccc2oc1=O)C1(C)CCS(=O)(=O)C1` (configuration not stated), the call was inactive.

For the compound `O=C(COC(=O)CSc1cc(Cl)ccc1Cl)Nc1ncc(C(F)(F)F)cc1Cl`, the compound was called inactive.

For the compound `COCCNC(=O)C(c1ccccc1C)N(C(=O)Cn1nnc2ccccc21)c1cccnc1` (configuration not stated), the compound was called inactive.

Turning to `CC(=O)Nc1ccc(C(=O)CSc2nnc(Cc3ccccc3)o2)cc1`, the compound was classed as inactive.

Take `CCc1c(C)nc2ncnn2c1NCCc1ccccc1`: the result was inactive.

With `CCCC(=O)NC(=S)Nc1ccc(Cl)cn1`, the compound was called inactive.

Consider `Cc1ccc(NC(=O)NC2CCCCC2)cc1S(=O)(=O)N1CCOCC1`, for which the result was inactive.

Turning to `CC(=O)Oc1ccccc1-c1nc(C)nc(N(C)C(C)=O)n1`, the compound was called inactive.

Take `COc1cc(C)nc(Oc2ccc(OCCOc3ccccc3)nn2)n1`: the result was inactive.

Regarding `CC1CN(Cc2cnc(Cl)s2)CC(C)O1` (configuration not stated), the compound was called inactive.

Take `CCCCOC(=O)NCN1C(=O)C2C3C=CC(C3)C2C1=O` (configuration not stated): the call was inactive.

Take `Cc1ccc(Cl)cc1NC(=O)COC(=O)C12CC3CC(CC(C3)C1)C2`: the compound was classed as inactive.

For the compound `O=C(CCc1nnc(CCCc2ccccc2)o1)NCCc1ccccc1`, the compound was called inactive.

In the case of `O=C1c2ccccc2C(=O)N1CCC(O)C[N+](=O)[O-]` (configuration not stated), the call was inactive.

In the case of `Cc1nc2c([nH]1)C1(CCN(Cc3ccccc3)CC1)C(C#N)=C(N)O2`, the result was inactive.

For `CC(C)OCCCNC(=O)Nc1cccc2ccccc12`, the call was inactive.

`COc1ccc(-c2nc(CN3CCCCC3c3cccnc3)c(C)o2)c(F)c1` (configuration not stated): the result was inactive.

As for `Cc1ccc(CC(CC(=O)O)C(=O)NC2CCCCC2)cc1` (configuration not stated), the outcome was inactive.

Take `Cc1cc(/C=C(\C#N)C(=O)NCc2cccs2)c(C)[nH]1`: the compound was classed as inactive.

For the compound `CC(=O)NCCn1c(SCc2cc(=O)n3cc(Cl)ccc3n2)nc2ccccc2c1=O`, the result was inactive.

As for `CS(=O)(=O)N(CC(N)=O)c1cccc(Br)c1`, the result was inactive.

Consider `CCCCCCCCNC(=S)NCCN1CCCCC1`, for which the outcome was inactive.

On to `COc1ccc(/C=C/C(=O)NC(=S)NNC(=O)c2cccnc2)cc1OC`, for which the call was inactive.

As to `Cc1cccc(OCC(=O)NNC(=O)CCc2ccccc2)c1`, the compound was called inactive.

Regarding `CNC(=S)N/N=C(\C)c1ccc(N2CCOCC2)cc1`, the call was inactive.

With `CC(C)(C)C1(O)CC(C(F)(F)F)=NN1C(=O)CCCc1ccccc1` (configuration not stated), the compound was called inactive.
